Source: PubChem BioAssay
Calls of active or inactive are those of the source.

Legend:
[1] = compound effects on differentiated 3T3-L1 adipocyte viability – cell-based, 3T3-L1 adipocytes, calcein-AM fluorescence, 48 h, basal, profiling panel (AID 1163); conditions: 3T3-L1 adipocytes viability, higher = more signal
[2] = compound effects on hepatocellular carcinoma cell viability – HepG2, calcein-AM fluorescence, 48 h, basal, profiling panel (AID 1164); conditions: higher = more signal
[3] = compound effects on multiple myeloma cell viability – MM1S, calcein-AM fluorescence, 48 h, basal, profiling panel (AID 1165); conditions: higher = more signal
[4] = calcein-AM signal in unstimulated myeloma cells – cell-based, calcein-AM fluorescence, 48 h, PK04 Diversity Set, profiling panel (AID 1166); conditions: RPMI8226 myeloma viability, higher = more signal;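 note: cells grown under basal conditions without added stimulus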
[5] = JC-1 mitochondrial signal, unstimulated HepG2 cells – cell-based, JC-1 fluorescence, 24 h, 100 nL compound, profiling panel (AID 1167); conditions: HepG2 mitochondrial potential, higher = more signal
[6] = JC-1 mitochondrial signal, unstimulated adipocytes – cell-based, JC-1 fluorescence, 3T3-L1 adipocytes, 24 h, 100 nL compound, profiling panel (AID 1168); conditions: JC-1 mitochondrial fluorescence, higher = more signal, called active from +8 up or from −8 down
[7] = JC-1 mitochondrial signal, unstimulated myeloma cells – cell-based, JC-1 fluorescence, RPMI8226, 24 h, 100 nL compound, profiling panel (AID 1169); conditions: JC-1 mitochondrial potential fluorescence, higher = more signal
[8] = JC-1 mitochondrial signal, unstimulated MM1S myeloma – cell-based, JC-1 fluorescence, 24 h, 100 nL compound, profiling panel (AID 1170); conditions: MM1S mitochondrial potential, higher = more signal
[9] = resazurin metabolic signal in A549 cells – cell-based, resazurin fluorescence, 24 h, PK04 Diversity Set, profiling panel (AID 1171); conditions: A549 viability, higher = more signal, called active from +8 up or from −8 down
[10] = resazurin metabolic signal in HepG2 cells – cell-based, resazurin fluorescence, 24 h, PK04 Diversity Set, profiling panel (AID 1172); conditions: HepG2 viability, higher = more signal
[11] = budding yeast growth changes without added modifier – OD600, strain BY4716, 24 h, basal condition, primary screen (AID 1173); conditions: S. cerevisiae BY4716 growth, OD600, 24 h; higher = more signal, called active from +8 up or from −8 down
[12] = viability profiling in MM1S myeloma cells – cell-based, resazurin fluorescence, basal, 24 h, PK04 Diversity Set, profiling panel (AID 1174); conditions: higher = more signal, called active from +8 up or from −8 down
[13] = target: Dihydroorotate dehydrogenase (quinone), mitochondrial (Plasmodium falciparum (isolate 3D7)) (UniProt Q08210); test: inhibition of P. falciparum DHODH – biochemical, C-terminal His tag, absorbance 600 nm, primary screen (AID 1175); conditions: PfDHODH enzyme, DCIP absorbance 600 nm; higher = more signal, called active from +8 up or from −8 down;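 note: recombinant parasite enzyme with a five histidine tag at its C terminus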
[14] = growth modulation of vineyard yeast isolate – strain RM11-1a, OD600, basal, 24 h, primary screen (AID 1177);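 note: cultures grown under basal conditions with no added stressor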; conditions: S. cerevisiae RM11-1a growth, OD600, 24 h; higher = more signal, called active from +8 up or from −8 down
[15] = growth of efflux-deficient E. coli DRC39 – strain DRC39, OD650, 24 h, E. coli filamentation inducers, primary screen (AID 1178);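 note: growth measured as culture turbidity by optical density at 650 nm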; conditions: E. coli DRC39 acrAB, higher = more signal, called active from +8 up or from −8 down
[16] = growth of efflux-deficient E. coli DRC39 – strain DRC39, OD650, 48 h, E. coli filamentation inducers, primary screen (AID 1179);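 note: screen aims at cell division blockers that make cells filament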; conditions: E. coli DRC39 delta-acrAB growth, higher = more signal, called active from +8 up or from −8 down
[17] = viability profiling in RPMI8226 myeloma cells – cell-based, resazurin fluorescence, basal, 24 h, PK04 Diversity Set, profiling panel (AID 1180); conditions: higher = more signal;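 note: RPMI8826 multiple myeloma cell line at 5000 cells per well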
[18] = target: E3 ubiquitin-protein ligase XIAP (Homo sapiens) (UniProt P98170); test: small molecules binding XIAP protein – biophysical, small-molecule microarray, fluorescence 635 nm, primary screen (AID 1181); conditions: higher = more signal;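 note: score merges 667 nm emission and signal to noise over triplicate slides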
[19] = system: XIP peptide (Xip251-270) binding; test: XIP fragment 251-270 binding compounds – biochemical, small-molecule microarray, fluorescence 635/667 nm, 0.1 µg/mL protein, primary screen (AID 1182); conditions: fluorescent protein binding, 635 nm, higher = more signal, called active from +8 up or from −8 down
[20] = system: XIP peptide (Xip251-270); test: compounds binding XIP fragment 251-270 – biochemical, small-molecule microarray, fluorescence 635/667 nm, 0.5 µg/mL protein, primary screen (AID 1183); conditions: fluorescence 635 nm, higher = more signal

Dihydroorotate dehydrogenase (quinone), mitochondrial (Plasmodium falciparum (isolate 3D7)), sequence (Q08210 whole entry, looked up): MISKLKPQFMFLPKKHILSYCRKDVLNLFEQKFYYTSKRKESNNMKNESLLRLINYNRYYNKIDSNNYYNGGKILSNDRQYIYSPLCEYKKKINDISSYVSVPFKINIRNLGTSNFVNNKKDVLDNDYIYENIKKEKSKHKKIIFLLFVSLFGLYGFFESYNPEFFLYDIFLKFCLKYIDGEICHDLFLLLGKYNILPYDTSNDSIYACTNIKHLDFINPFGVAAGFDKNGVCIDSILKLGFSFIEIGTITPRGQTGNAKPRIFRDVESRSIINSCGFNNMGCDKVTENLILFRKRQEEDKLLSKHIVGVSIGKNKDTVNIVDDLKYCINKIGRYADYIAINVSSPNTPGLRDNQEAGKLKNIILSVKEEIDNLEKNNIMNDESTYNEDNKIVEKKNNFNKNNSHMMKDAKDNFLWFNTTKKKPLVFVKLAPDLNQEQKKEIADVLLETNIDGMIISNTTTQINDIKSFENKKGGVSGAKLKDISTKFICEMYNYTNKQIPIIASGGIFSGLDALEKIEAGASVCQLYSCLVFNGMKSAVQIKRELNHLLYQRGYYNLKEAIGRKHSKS
E3 ubiquitin-protein ligase XIAP (Homo sapiens), sequence (P98170 whole entry, looked up, the tested form may be a part): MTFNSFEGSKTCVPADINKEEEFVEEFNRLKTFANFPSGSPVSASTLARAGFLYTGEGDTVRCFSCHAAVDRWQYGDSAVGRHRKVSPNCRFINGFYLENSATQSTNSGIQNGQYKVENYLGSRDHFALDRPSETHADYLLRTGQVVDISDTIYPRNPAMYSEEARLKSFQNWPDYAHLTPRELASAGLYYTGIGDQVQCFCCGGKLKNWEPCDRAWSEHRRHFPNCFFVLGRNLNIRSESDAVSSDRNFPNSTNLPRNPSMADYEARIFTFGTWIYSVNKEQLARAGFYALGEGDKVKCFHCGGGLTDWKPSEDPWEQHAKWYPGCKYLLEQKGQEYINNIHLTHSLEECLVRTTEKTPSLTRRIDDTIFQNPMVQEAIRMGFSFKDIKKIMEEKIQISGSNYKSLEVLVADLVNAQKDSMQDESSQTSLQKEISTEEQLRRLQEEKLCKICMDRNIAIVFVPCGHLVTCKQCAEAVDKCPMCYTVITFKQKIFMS

SMILES | z-score [1] | z-score [2] | z-score [3] | z-score [4] | z-score [5] | z-score [6] | z-score [7] | z-score [8] | z-score [9] | z-score [10] | z-score [11] | z-score [12] | composite z-score [13] | z-score [14] | z-score [15] | z-score [16] | z-score [17] | composite z-score [18] | composite z-score [19] | composite z-score [20]
COC(=O)C1=CC(CCCO)=CC(C2CC2)N(Cc2cc3c(cc2Br)OCO3)C=C1C(=O)OC (stereo not given) | 1.19 | 0.489 | 0.0635 | 0.627 | 1.1 | 0.857 (inactive) | -0.147 | 1.28 | 0.565 (inactive) | 0.365 | -1.81 (inactive) | 1.06 (inactive) | -0.509 (inactive) | -0.847 (inactive) | 0.489 (inactive) | -0.0093 (inactive) | 1.45 | 0.295 | 1.68 (inactive) | 0.0315
O=C(NC1CC1)[C@@H]1c2ccccc2C(=O)N(Cc2ccccc2C(F)(F)F)[C@H]1c1ccc(CO)cc1 | 1.59 | 0.0356 | -0.124 | 0.702 | 1.26 | 0.387 (inactive) | -0.0417 | 0.65 | 1.99 (inactive) | 0.187 | -0.844 (inactive) | 1.55 (inactive) | 0.209 (inactive) | -0.615 (inactive) | 0.487 (inactive) | -0.152 (inactive) | 1.98 | -0.0848 | 0.62 (inactive) | 0.618
COc1ccc([Si](C)(C)[C@H]2[C@H](CC(=O)N(CCO)Cc3ccccc3)O[C@@]3(C(=O)N(Cc4cccc(N5C(=O)COc6ccccc65)c4)c4ccccc43)[C@@H]2C)cc1 | 0.446 | -0.647 | -0.945 | -2.66 | 0.502 | 1.2 (inactive) | -0.943 | -0.397 | -0.899 (inactive) | 0.0785 | 0.337 (inactive) | -1.48 (inactive) | -0.149 (inactive) | 2.62 (inactive) | 2.07 (inactive) | 2.13 (inactive) | -2.97 | 0.0727 | 1.65 (inactive) | 0.727
CC(C)(C)OC(=O)CC[C@@]12N=C(c3ccc(OCCCO)cc3)O[C@@H]1c1ccccc1N(Cc1ccccc1)C2=O | 1.87 | -0.186 | -1.9 | -3.34 | 0.624 | 1.69 (inactive) | -0.778 | 1.44 | 0.345 (inactive) | 0.375 | -0.075 (inactive) | -0.0313 (inactive) | 0.463 (inactive) | 1.17 (inactive) | 1.59 (inactive) | 0.358 (inactive) | 0.574 | -0.635 | 1.63 (inactive) | 0.693
